Results published in PubChem BioAssay.

Test system: not listed separately
Assay: small molecules captured by biotinylated probe aFGF10 – biochemical, small-molecule microarray, fluorescence 635/667, stem cell growth factor project, primary screen (AID 1071);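 further: score merges 667 nm spot intensity and signal to noise from triplicate slides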
Conditions: higher = more signal

Row | Compound | composite z-score
1 | O=C1C[C@]2(c3ccc([N+](=O)[O-])cc3)C(=O)N(CC(F)(F)F)c3cc(CO)ccc3[C@H]2N1CC12CC3CC(CC(C3)C1)C2 | 0.0063
2 | N#Cc1ccc(NN2C(C(O)c3cccs3)C=CC3C(=O)N(c4ccccc4)C(=O)C32)cc1 (stereo not given) | 0.546
3 | COCCOC(=O)N1C(=O)[C@@]2(c3cc(C#CCNC(N)=O)ccc31)[C@H](C(=O)N1CCc3cc(OC)c(OC)cc3C1)[C@H]1C(=O)O[C@H](c3ccccc3)[C@H](c3ccccc3)N1[C@@H]2c1ccc(OCCO)cc1 | 0.392
4 | CC(=O)Nc1cc(Br)ccc1C(=O)O | 0.239
5 | C=CCOC(=O)[C@@H]1[C@H]2C(=O)O[C@H](c3ccccc3)[C@H](c3ccccc3)N2[C@H](c2ccc(OCCOC(=O)[C@@H]3C[C@@H]4C(=O)N[C@@H](Cc5ccccc5)C(=O)N4[C@@H]3c3cccc(OCCO)c3)cc2)[C@@]12C(=O)Nc1ccc(I)cc12 | 0.764
6 | [N-]=[N+]=NCc1ccccc1C[C@]1(C(=O)O)N=C(c2ccc(OCCCO)cc2)O[C@H]1c1ccccc1CN=[N+]=[N-] | 0.396
7 | NCCCCCNC(=O)[C@H]1C[C@H]2C(=O)NCC(=O)N2[C@H]1c1cccc(OCCO)c1 | -0.0838
8 | COc1cc2c(cc1OC)CN(C(=O)[C@@H]1[C@H]3C(=O)O[C@H](c4ccccc4)[C@H](c4ccccc4)N3[C@H](c3ccccc3OCCO)[C@@]13C(=O)Nc1ccc(C#CCNC(N)=O)cc13)CC2 | 0.837
9 | C=C(COC)C(=O)CC[C@H](OC(C)=O)c1cccc(OCCO)c1 | 0.553
10 | CCOC(=O)C[C@H]1[C@H](OC(=O)Cc2ccc3c(c2)OCO3)[C@@H](NC(=O)C2CCCCC2)c2cc(OCCCO)ccc2N1C(=O)Cc1ccc(OC)cc1 | 0.145
11 | COCCOC(=O)N1C(=O)[C@@]2(c3cc(C#CCNC(N)=O)ccc31)[C@H](c1ccc(OCCO)cc1)N1[C@H](c3ccccc3)[C@H](c3ccccc3)OC(=O)[C@H]1[C@@H]2C(=O)N1CCc2cc(OC)c(OC)cc2C1 | 0.164
12 | COCCOC(=O)N1C(=O)[C@@]2(c3cc(C#CC4(O)CCCCCC4)ccc31)[C@H](C(=O)N1CCCCCCC1)[C@H]1C(=O)O[C@H](c3ccccc3)[C@H](c3ccccc3)N1[C@@H]2c1ccccc1OCCO | 0.298
13 | C=C(COC)/C(=C/C[C@H](OC(=O)c1ccncc1)c1cccc(OCCO)c1)c1cc(C(=O)OC)ccc1OC | 0.783
14 | COc1c(C)cc(-c2cc3c(c(-c4ccc(Oc5ccccc5)cc4)n2)[Si](C(C)C)(C(C)C)OC3)cc1C | -0.114
15 | CCOC(=O)C1=CCC(c2ccc(C#N)cc2)N(S(=O)(=O)c2ccc(C)cc2)C1 (stereo not given) | 0.446
16 | CCOC(=O)C1=C[C@@H](C(C)C)N(S(=O)(=O)c2ccc(C)cc2)[C@H]1c1ccc(C(C)C)cc1 | 0.543
17 | CCOC(=O)C1=CCC(C(C)(C)C)N(S(=O)(=O)c2ccc(C)cc2)C1 (stereo not given) | 1.23
18 | CCCCC=C[C@@H](NC(=O)c1ccco1)c1ccccc1 | 0.372
19 | CC(C)(C)N1CC=CC23O[C@@H]4C=CCOC(=O)[C@@H]4[C@H]2C(=O)N(CCCCCO)[C@@H]3C1=O (stereo not given in full) | -0.335
20 | O=C1C=CC(=O)[C@@H]2CC(COc3ccccc3)=C3[C@@H](CCc4ccccc4)OB(O)C[C@@H]3[C@H]12 | 0.272
21 | Cc1ccccc1C(O)C1C=CC2C(=O)N(C)C(=O)C2N1N1CCCCC1 (stereo not given) | 1.13
22 | CCOC(=O)C[C@H]1[C@H](OC(=O)c2ccc(C(=O)c3ccccc3)cc2)[C@@H](NC(=O)C2CCCCC2)c2cc(OCCCO)ccc2N1C(=O)c1ccccc1 | 0.494
23 | Cc1ccc(S[C@]2(C(=O)NCC(C)C)CC(=O)N(Cc3ccccc3Cl)[C@@H]2c2ccc(CO)cc2)cc1 | -0.584
24 | COc1cccc(C(=O)O[C@H]2CC[C@]3(C)C4=C(CCC3C2(C)C)[C@]2(C)CC[C@H]([C@H](C)CCCC(C)C)[C@@]2(C)CC4)c1 (stereo not given in full) | 0.366

Molecular target: Neurogenic locus notch homolog protein 2 (Homo sapiens) (UniProt Q04721)
Sequence (Q04721 whole entry, looked up): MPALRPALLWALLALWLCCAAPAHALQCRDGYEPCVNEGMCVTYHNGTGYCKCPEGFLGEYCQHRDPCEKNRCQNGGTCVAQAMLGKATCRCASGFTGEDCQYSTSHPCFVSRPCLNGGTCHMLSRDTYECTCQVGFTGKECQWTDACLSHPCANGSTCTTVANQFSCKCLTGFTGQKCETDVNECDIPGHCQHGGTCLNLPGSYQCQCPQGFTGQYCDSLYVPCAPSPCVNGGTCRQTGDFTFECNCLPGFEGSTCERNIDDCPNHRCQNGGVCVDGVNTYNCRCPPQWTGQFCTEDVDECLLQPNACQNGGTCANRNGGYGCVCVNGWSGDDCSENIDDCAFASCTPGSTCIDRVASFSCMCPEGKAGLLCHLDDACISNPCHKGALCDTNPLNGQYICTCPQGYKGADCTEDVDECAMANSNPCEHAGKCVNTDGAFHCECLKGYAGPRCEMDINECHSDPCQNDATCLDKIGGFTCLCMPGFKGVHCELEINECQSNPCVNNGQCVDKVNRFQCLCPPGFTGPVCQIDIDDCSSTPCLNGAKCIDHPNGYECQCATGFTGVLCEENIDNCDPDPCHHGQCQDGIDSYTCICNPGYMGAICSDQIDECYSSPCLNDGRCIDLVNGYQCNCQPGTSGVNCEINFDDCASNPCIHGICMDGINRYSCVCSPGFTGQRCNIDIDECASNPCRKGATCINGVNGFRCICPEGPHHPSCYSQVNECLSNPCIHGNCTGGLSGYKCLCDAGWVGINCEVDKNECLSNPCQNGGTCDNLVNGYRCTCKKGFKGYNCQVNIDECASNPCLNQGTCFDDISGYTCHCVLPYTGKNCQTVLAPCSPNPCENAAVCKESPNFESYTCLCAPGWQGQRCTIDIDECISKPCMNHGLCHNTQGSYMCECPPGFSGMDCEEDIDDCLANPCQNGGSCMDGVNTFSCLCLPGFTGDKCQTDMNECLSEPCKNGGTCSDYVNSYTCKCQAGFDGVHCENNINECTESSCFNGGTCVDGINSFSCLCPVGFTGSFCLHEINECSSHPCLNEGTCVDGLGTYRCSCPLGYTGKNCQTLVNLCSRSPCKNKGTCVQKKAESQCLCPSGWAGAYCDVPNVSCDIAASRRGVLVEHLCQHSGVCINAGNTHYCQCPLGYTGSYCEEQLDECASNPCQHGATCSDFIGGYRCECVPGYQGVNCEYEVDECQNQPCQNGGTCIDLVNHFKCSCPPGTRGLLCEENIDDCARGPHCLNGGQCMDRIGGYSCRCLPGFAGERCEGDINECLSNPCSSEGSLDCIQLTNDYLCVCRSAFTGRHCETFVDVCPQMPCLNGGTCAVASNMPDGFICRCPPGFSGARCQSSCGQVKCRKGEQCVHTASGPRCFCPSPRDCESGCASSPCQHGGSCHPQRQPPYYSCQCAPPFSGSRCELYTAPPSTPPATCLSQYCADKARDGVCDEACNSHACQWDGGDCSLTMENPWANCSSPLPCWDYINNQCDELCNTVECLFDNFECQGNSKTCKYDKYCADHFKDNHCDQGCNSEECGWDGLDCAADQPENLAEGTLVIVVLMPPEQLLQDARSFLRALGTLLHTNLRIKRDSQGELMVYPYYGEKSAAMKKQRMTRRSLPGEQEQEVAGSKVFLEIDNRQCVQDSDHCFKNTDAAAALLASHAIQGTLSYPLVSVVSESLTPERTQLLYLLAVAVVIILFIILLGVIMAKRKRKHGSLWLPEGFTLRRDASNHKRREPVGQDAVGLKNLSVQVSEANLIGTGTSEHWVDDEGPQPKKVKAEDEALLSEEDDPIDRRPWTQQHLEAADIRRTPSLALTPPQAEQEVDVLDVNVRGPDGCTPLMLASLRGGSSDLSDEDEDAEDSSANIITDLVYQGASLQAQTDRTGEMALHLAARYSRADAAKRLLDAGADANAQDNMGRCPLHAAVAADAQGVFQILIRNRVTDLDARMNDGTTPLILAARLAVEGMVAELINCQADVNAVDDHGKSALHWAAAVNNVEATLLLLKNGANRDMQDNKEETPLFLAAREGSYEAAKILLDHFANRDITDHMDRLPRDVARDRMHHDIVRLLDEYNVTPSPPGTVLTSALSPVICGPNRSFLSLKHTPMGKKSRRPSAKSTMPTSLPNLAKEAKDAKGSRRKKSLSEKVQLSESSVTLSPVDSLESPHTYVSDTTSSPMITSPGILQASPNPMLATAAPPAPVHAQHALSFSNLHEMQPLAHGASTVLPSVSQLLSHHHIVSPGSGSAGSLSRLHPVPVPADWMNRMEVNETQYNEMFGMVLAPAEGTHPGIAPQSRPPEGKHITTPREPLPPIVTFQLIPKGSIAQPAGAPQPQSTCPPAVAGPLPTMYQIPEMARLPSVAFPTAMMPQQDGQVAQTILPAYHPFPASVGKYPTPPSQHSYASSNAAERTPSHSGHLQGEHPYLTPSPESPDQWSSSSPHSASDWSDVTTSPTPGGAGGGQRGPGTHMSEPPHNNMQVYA
Assay: small molecules binding Notch2 protein – biochemical, small-molecule microarray, 635 nm fluorescence, stem cell growth factors, primary screen (AID 1073)
Conditions: higher = more signal

Row | Compound | composite z-score
25 | O=c1cccc(CCc2ccccc2)o1 | -0.321
26 | COc1ccc([Si](C)(C)[C@H]2[C@H](CCn3cc(CCO)nn3)O[C@@]3(C(=O)N(Cc4ccc(N5CCOC5=O)cc4)c4ccccc43)[C@@H]2C)cc1 | 0.14
27 | C=CC[C@@H](OC(=O)Nc1ccc(OC)cc1)c1ccc(O)c2ccccc12 | 0.746
28 | CC(c1ccccc1)C(O)C1C=CC2C(=O)NC(=O)C2N1Nc1ccccn1 (stereo not given) | 1.5
29 | CC(C)CNC(=O)[C@@H]1c2ccccc2C(=O)N(Cc2cc(C(F)(F)F)cc(C(F)(F)F)c2)[C@H]1c1ccc(CO)cc1 | -0.744
30 | C[C@]1(C(=O)NCc2ccccc2)c2ccccc2C(=O)N(Cc2cc(F)cc(C(F)(F)F)c2)[C@H]1c1ccc(CO)cc1 | -0.706
31 | O=C1O[C@H](c2ccccc2)[C@H](c2ccccc2)N2[C@H]1[C@@H](C(=O)Nc1nc3ccccc3s1)[C@]1(C(=O)Nc3ccccc31)[C@H]2c1ccc(O)cc1 | 1.13
32 | CN(C)CCCNC(=O)[C@@]1(Cc2ccccc2I)c2ccccc2C(=O)N(Cc2ccccc2C(F)(F)F)[C@H]1c1ccc(CO)cc1 | -0.936
33 | CCCCCN1CC=CC23O[C@@H]4C=CCOC(=O)[C@@H]4[C@H]2C(=O)N(CCCO)[C@@H]3C1=O (stereo not given in full) | -0.661
34 | C=C(CCCC)/C(=C/C[C@H](OC(C)=O)c1ccc(CO)o1)c1cnc2ccccc2c1 | 1.1
35 | CC(C)NC(=O)[C@@]1(Cc2ccccc2I)c2ccccc2C(=O)N(Cc2ccccc2)[C@H]1c1ccc(CO)cc1 | 0.787
36 | O=C1C2C=CC(C(O)c3ccc(B(O)O)cc3)N(Nc3ccccc3)C2C(=O)N1c1ccccc1 (stereo not given) | 0.971
37 | O=C1C[C@]2(c3ccc([N+](=O)[O-])cc3)C(=O)N(CC(F)(F)F)c3cc(CO)ccc3[C@H]2N1CC12CC3CC(CC(C3)C1)C2 | -0.284
38 | N#Cc1ccc(NN2C(C(O)c3cccs3)C=CC3C(=O)N(c4ccccc4)C(=O)C32)cc1 (stereo not given) | 1.47
39 | COCCOC(=O)N1C(=O)[C@@]2(c3cc(C#CCNC(N)=O)ccc31)[C@H](C(=O)N1CCc3cc(OC)c(OC)cc3C1)[C@H]1C(=O)O[C@H](c3ccccc3)[C@H](c3ccccc3)N1[C@@H]2c1ccc(OCCO)cc1 | 0.578
40 | CC(=O)Nc1cc(Br)ccc1C(=O)O | 0.425
41 | C=CCOC(=O)[C@@H]1[C@H]2C(=O)O[C@H](c3ccccc3)[C@H](c3ccccc3)N2[C@H](c2ccc(OCCOC(=O)[C@@H]3C[C@@H]4C(=O)N[C@@H](Cc5ccccc5)C(=O)N4[C@@H]3c3cccc(OCCO)c3)cc2)[C@@]12C(=O)Nc1ccc(I)cc12 | 1.03
42 | [N-]=[N+]=NCc1ccccc1C[C@]1(C(=O)O)N=C(c2ccc(OCCCO)cc2)O[C@H]1c1ccccc1CN=[N+]=[N-] | 0.591

Row | Compound | composite z-score
43 | NCCCCCNC(=O)[C@H]1C[C@H]2C(=O)NCC(=O)N2[C@H]1c1cccc(OCCO)c1 | 0.709
44 | COc1cc2c(cc1OC)CN(C(=O)[C@@H]1[C@H]3C(=O)O[C@H](c4ccccc4)[C@H](c4ccccc4)N3[C@H](c3ccccc3OCCO)[C@@]13C(=O)Nc1ccc(C#CCNC(N)=O)cc13)CC2 | 0.936
45 | C=C(COC)C(=O)CC[C@H](OC(C)=O)c1cccc(OCCO)c1 | -0.844
46 | CCOC(=O)C[C@H]1[C@H](OC(=O)Cc2ccc3c(c2)OCO3)[C@@H](NC(=O)C2CCCCC2)c2cc(OCCCO)ccc2N1C(=O)Cc1ccc(OC)cc1 | 1.17
47 | COCCOC(=O)N1C(=O)[C@@]2(c3cc(C#CCNC(N)=O)ccc31)[C@H](c1ccc(OCCO)cc1)N1[C@H](c3ccccc3)[C@H](c3ccccc3)OC(=O)[C@H]1[C@@H]2C(=O)N1CCc2cc(OC)c(OC)cc2C1 | 0.638
48 | COCCOC(=O)N1C(=O)[C@@]2(c3cc(C#CC4(O)CCCCCC4)ccc31)[C@H](C(=O)N1CCCCCCC1)[C@H]1C(=O)O[C@H](c3ccccc3)[C@H](c3ccccc3)N1[C@@H]2c1ccccc1OCCO | 1.25
49 | C=C(COC)/C(=C/C[C@H](OC(=O)c1ccncc1)c1cccc(OCCO)c1)c1cc(C(=O)OC)ccc1OC | 0.0724
50 | COc1c(C)cc(-c2cc3c(c(-c4ccc(Oc5ccccc5)cc4)n2)[Si](C(C)C)(C(C)C)OC3)cc1C | 0.104
51 | CCOC(=O)C1=CCC(c2ccc(C#N)cc2)N(S(=O)(=O)c2ccc(C)cc2)C1 (stereo not given) | 1.67
52 | CCOC(=O)C1=C[C@@H](C(C)C)N(S(=O)(=O)c2ccc(C)cc2)[C@H]1c1ccc(C(C)C)cc1 | 1.52
53 | CCOC(=O)C1=CCC(C(C)(C)C)N(S(=O)(=O)c2ccc(C)cc2)C1 (stereo not given) | 1.49
54 | CCCCC=C[C@@H](NC(=O)c1ccco1)c1ccccc1 | 0.929
55 | CC(C)(C)N1CC=CC23O[C@@H]4C=CCOC(=O)[C@@H]4[C@H]2C(=O)N(CCCCCO)[C@@H]3C1=O (stereo not given in full) | -1.38
56 | O=C1C=CC(=O)[C@@H]2CC(COc3ccccc3)=C3[C@@H](CCc4ccccc4)OB(O)C[C@@H]3[C@H]12 | 0.222
57 | Cc1ccccc1C(O)C1C=CC2C(=O)N(C)C(=O)C2N1N1CCCCC1 (stereo not given) | 1.54
58 | CCOC(=O)C[C@H]1[C@H](OC(=O)c2ccc(C(=O)c3ccccc3)cc2)[C@@H](NC(=O)C2CCCCC2)c2cc(OCCCO)ccc2N1C(=O)c1ccccc1 | 1.02
59 | Cc1ccc(S[C@]2(C(=O)NCC(C)C)CC(=O)N(Cc3ccccc3Cl)[C@@H]2c2ccc(CO)cc2)cc1 | -1.36
60 | COc1cccc(C(=O)O[C@H]2CC[C@]3(C)C4=C(CCC3C2(C)C)[C@]2(C)CC[C@H]([C@H](C)CCCC(C)C)[C@@]2(C)CC4)c1 (stereo not given in full) | -0.87
